Whole data set: some 68,000 sequences, median “fluorescence intensity (a.u.)” near 9,100, cut for the highest 2% near 16,000. The sample as a whole holds a higher share of the highest values than the screen did.
What follows are sequences tested against OsWRKY34 (Oryza sativa, UniProt Q0JBA9 1-250) (assay: protein-binding microarray (RPBM); PBS, 2% BSA, 51.3 ng/ul salmon testes DNA, 50 uM zinc acetate, 200 nM TF, 25 C, 1 h; high values mean tight binding). Settings: protein: recombinant; tags: N-terminal polyhistidine and DsRed monomer fusion (pET32a); label: CyDye5-dUTP incorporated in the synthesized complementary strand; 3' TTTTT single-stranded linker to array surface; dsDNA, one strand shown.
Outline: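 Ni–NTA purification followed expression in E. coli BL21-CodonPlus of transcription factors fused N-terminally to a polyhistidine tag and DsRed. At 200 nM in PBS with 2% BSA, salmon testes DNA and 50 µM zinc acetate, the protein was incubated for 1 h at 25 °C with a custom Agilent array that had been primer-extended with Cy5-dUTP and blocked with 2% BSA. After washing, the array was read on an Axon 4000B scanner. The binding signal is per-feature fluorescence intensity in arbitrary units.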

Chain of OsWRKY34 (Q0JBA9 entry or part of it): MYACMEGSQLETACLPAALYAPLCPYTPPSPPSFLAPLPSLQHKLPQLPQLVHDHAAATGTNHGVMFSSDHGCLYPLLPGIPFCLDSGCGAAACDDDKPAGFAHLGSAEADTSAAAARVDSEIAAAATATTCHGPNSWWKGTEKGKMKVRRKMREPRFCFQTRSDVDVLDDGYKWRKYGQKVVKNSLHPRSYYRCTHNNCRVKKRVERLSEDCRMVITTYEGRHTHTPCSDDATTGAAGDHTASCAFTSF

In order of rising binding signal:
1. GGCACGCTACTACTCCTACTATATGATAAAAAAACACTACCGGAGTCACCTAGTGCAG  8150 fluorescence intensity (a.u.)
2. GTTGAAGTTTTTGGCAGGGGTTAGTTTCGAAATAAGTTTTCGGAGTCACCTAGTGCAG  8170 fluorescence intensity (a.u.)
3. AATGATTACAACCTACCTCTTCTCAGCGGGGTGTCCATTACGGAGTCACCTAGTGCAG  8260 fluorescence intensity (a.u.)
4. CCTGTCATGGAGGATGTTTCCTGAAGTTTCAGAGCTGTATCGGAGTCACCTAGTGCAG  8310 fluorescence intensity (a.u.)
5. GTTTTAATAATGTGTTTGTTTTGGGTTAAAAACCATACTACGGAGTCACCTAGTGCAG  8340 fluorescence intensity (a.u.)
6. TTTTCTTGTTTGATTGACATAATGGGCCCTACATATTTTTCGGAGTCACCTAGTGCAG  8440 fluorescence intensity (a.u.)
7. ACAATGGCACGGTCTACAAAATATATTTTTGACCTTATTTCGGAGTCACCTAGTGCAG  8440 fluorescence intensity (a.u.)
8. GTGTATGTATATATGAGTATGTGTGTTTATATTGTATTTTCGGAGTCACCTAGTGCAG  8460 fluorescence intensity (a.u.)
9. TTGAAGTTTTTGGCAGGGGTTAGTTTCGAAATAAGTTTTCCGGAGTCACCTAGTGCAG  8480 fluorescence intensity (a.u.)
10. AGCTGGCTAAATCATATTTCCAAAGTCTCTCTCGTCTCTCCGGAGTCACCTAGTGCAG  8510 fluorescence intensity (a.u.)
11. CGCACCGTCGACTAGTCCCGTCCCGTCGCGCCGTTGCCTTCGGAGTCACCTAGTGCAG  8590 fluorescence intensity (a.u.)
12. GTGTTAGGTGCTGAGATTTTTGTACTTGCTTTATTATTTTCGGAGTCACCTAGTGCAG  8860 fluorescence intensity (a.u.)
13. TTAGATTTTTCTTACAACCATTTGCATTGATTTTTTTTTTCGGAGTCACCTAGTGCAG  8960 fluorescence intensity (a.u.)
14. TTTTCAACCTTATATTGTCATTGTCCGTCAACTTGGCTTGCGGAGTCACCTAGTGCAG  8970 fluorescence intensity (a.u.)
15. TTTTATGTTTGTTGGTTGTTGAGTTTATGTGATTATATTTCGGAGTCACCTAGTGCAG  9050 fluorescence intensity (a.u.)
16. GCCTTCACAAAATCACAAGCGAATGATTTTACTGCCTTGCCGGAGTCACCTAGTGCAG  9190 fluorescence intensity (a.u.)
17. GTTATGGGTTTGATTTTTTTTCGTTTAGAAAGTTATGGGTCGGAGTCACCTAGTGCAG  9220 fluorescence intensity (a.u.)
18. TGGTCAAGCCCTTTTTGATCTTTTTTTTTCTGTCTCATGCCGGAGTCACCTAGTGCAG  9610 fluorescence intensity (a.u.)
19. GACGGGTGTTTCTAGGGTTAAGGTTAGGTTTTTTTTTTGACGGAGTCACCTAGTGCAG  9680 fluorescence intensity (a.u.)
20. ATCGCTGGCTTATCATACTCTATTATACCTGCTCTAAGGACGGAGTCACCTAGTGCAG  10000 fluorescence intensity (a.u.)
21. GCTGACTTCATCTTCATTTTAATATATCTCAAACACCACGCGGAGTCACCTAGTGCAG  10200 fluorescence intensity (a.u.)
22. AAGAGTACGGGTGGGGATGCTTTGGAGTTCACTCCAACTCCGGAGTCACCTAGTGCAG  10300 fluorescence intensity (a.u.)
23. GATGTTCCTGGCCGTGATCGAGCTCCTGCGTTCTTGCTTACGGAGTCACCTAGTGCAG  10400 fluorescence intensity (a.u.)
24. TGAGTTTTTGTTTGTATTGTTTGACTACTCGTCTTATTCACGGAGTCACCTAGTGCAG  10400 fluorescence intensity (a.u.)
25. CACCCTTCTTCTCACCCATTGACGGATGCCCTGGAGGTTTCGGAGTCACCTAGTGCAG  10400 fluorescence intensity (a.u.)
26. AGAACAGTTTTTAATCTGACATGTGCCTGTAGTTTGTTGTCGGAGTCACCTAGTGCAG  10600 fluorescence intensity (a.u.)
27. ATTTTTTTCGGTTTGGTTGATTTTATTGAGTTACATTTACCGGAGTCACCTAGTGCAG  10900 fluorescence intensity (a.u.)
28. TCCCGTACGCCTCTACTACCTCTTTTACCTGCGTGCCTTCCGGAGTCACCTAGTGCAG  11100 fluorescence intensity (a.u.)
29. TATTGCACCTTTTCTCTATTGTTTTGAATTCAGTGAAGATCGGAGTCACCTAGTGCAG  11600 fluorescence intensity (a.u.)
30. GACCTGTCTACCGCCGCCCTAGTGACTAATGTTGACCACACGGAGTCACCTAGTGCAG  12000 fluorescence intensity (a.u.)
31. GTTAGGGTTTTTTTTATTTTTCGATTTTTTTTGTGTTTTTCGGAGTCACCTAGTGCAG  12000 fluorescence intensity (a.u.)
32. TCTTGATTTTTGCATTAGTAGTAGTTGCGTCTTATATTTTCGGAGTCACCTAGTGCAG  12100 fluorescence intensity (a.u.)
33. TACCCTTTTTTTGGGTAGGGTGGGTTGGATTTATTTATTTCGGAGTCACCTAGTGCAG  12300 fluorescence intensity (a.u.)
34. ATATATATATATATATATATATATATATATAGTGGAATGACGGAGTCACCTAGTGCAG  12300 fluorescence intensity (a.u.)
35. ATTCGAGATCAGCTTTCTCTTCTATTTTGCTACTAGTTCTCGGAGTCACCTAGTGCAG  13000 fluorescence intensity (a.u.)
36. AAGTTTAGGGTGAGCAATGTCTGGTTTTCGGGTTCAGGGGCGGAGTCACCTAGTGCAG  13300 fluorescence intensity (a.u.)
37. AGGGTTTGGTTGATTTTCGGATTTGGTTTGGTTTTGACGACGGAGTCACCTAGTGCAG  13300 fluorescence intensity (a.u.)
38. TAGGTCTGCTTCAGAGATGGGGTTAGGGTTAGATTTGTTCCGGAGTCACCTAGTGCAG  14000 fluorescence intensity (a.u.)
39. CGGGCGATTCTAGGGTTATGGTTAGGGTTTTTTTTATTTTCGGAGTCACCTAGTGCAG  14500 fluorescence intensity (a.u.)
40. GCGTGTGTTGTGAGATGTATTATGTTGTGCTTTGTATTTTCGGAGTCACCTAGTGCAG  14900 fluorescence intensity (a.u.)
41. TGGAGGTGGTGGTGGGAGGAAGGGGAGGAGGAGGCGCGGCCGGAGTCACCTAGTGCAG  15100 fluorescence intensity (a.u.)
42. TTGCTTTCCTTGGCCTCACGCTTGTTCCATGTTAGTTCGACGGAGTCACCTAGTGCAG  16100 fluorescence intensity (a.u.)
43. TCATGGGCGGGTTGAGCAATGTTTCTTGTGATTAGTCTCACGGAGTCACCTAGTGCAG  16300 fluorescence intensity (a.u.)
44. GGGTTTTTGGTTTTGGTTTTGATTTTGATTTTGATTTTGACGGAGTCACCTAGTGCAG  16400 fluorescence intensity (a.u.)
45. TCTAGGGTTAGGGTTTCGTGATTTTTGGTTTTTTATTTTTCGGAGTCACCTAGTGCAG  16900 fluorescence intensity (a.u.)
46. TATATATATATATATATATATATATATATATAAGGTTTGACGGAGTCACCTAGTGCAG  17300 fluorescence intensity (a.u.)
47. GGTTGAAGTTTTTGGCAGGGGTTAGTTTCGAAATAAGTTTCGGAGTCACCTAGTGCAG  17900 fluorescence intensity (a.u.)
48. CGGGGCGTGAGGGGTTATGAGTATATTTGTATTTTTTTTTCGGAGTCACCTAGTGCAG  18400 fluorescence intensity (a.u.)
49. GGTTATGGGCGGGTTGAGCAATGTTTTTCATGATTAGTCTCGGAGTCACCTAGTGCAG  18600 fluorescence intensity (a.u.)
50. CAGTTGGCCTGTTTGTTTGTTGGTTGTGATTAATCTGTGACGGAGTCACCTAGTGCAG  18800 fluorescence intensity (a.u.)
51. GACCTTATTTGCATTGATTGACCTTATTTGCATTGATTTTCGGAGTCACCTAGTGCAG  19700 fluorescence intensity (a.u.)
52. AGTCGCAGTGGTTTTGGTTGGTTGGTTGATTACATTTTGACGGAGTCACCTAGTGCAG  20000 fluorescence intensity (a.u.)
53. GTAGGGGTGGTGGATTTTTTTTTATTTGCTGAGATGATTTCGGAGTCACCTAGTGCAG  20600 fluorescence intensity (a.u.)
54. CGTTGATTTGGTTTGGGTTAGTTATGGGTTTGATTTTTTTCGGAGTCACCTAGTGCAG  20600 fluorescence intensity (a.u.)
